The text below walks through data of PubChem BioAssay AID540345 (The Scripps Research Institute Molecular Screening Center, 2011).

Unmarked numbers belong to inactive results. No rule for the calls is given here.

The test system of this assay is Potassium Channel [KATP]. The assay can be described thus: off-target binding and CYP inhibition panel, profiling panel, selectivity assay for GPR7 antagonist project, biochemical, Ricerca HitProfilingScreen, CYP450, set 2 (AID 540345). To be noted: Ricerca radioligand binding/CYP panel, at 10 µM, hits give high values.

The term inhibition denotes the relative decrease from the control value, in per cent.

In the case of `COc1ccc(Oc2c(Cl)cnn(C3c4ccccc4-c4ccccc43)c2=O)cc1`, the inhibition was -5%.
